From the supplement of paper PMC3334620
In all, about 33,000 sequences were measured (“E-score (-0.5 to 0.5)”: median about -0.013, highest 2% from about 0.3 on). What follows is part of a selection rich in the highest values, with near analogues and random picks from the rest.

What follows are sequences tested against T1, Msn1 (UniProt P22148) (assay: PBM E-score (8-mer binding enrichment) (E-score (-0.5 to 0.5)); higher = stronger / more preferred TF binding). Details: protein concentration: 200 nM; construct: GST-full length.
T1 sequence: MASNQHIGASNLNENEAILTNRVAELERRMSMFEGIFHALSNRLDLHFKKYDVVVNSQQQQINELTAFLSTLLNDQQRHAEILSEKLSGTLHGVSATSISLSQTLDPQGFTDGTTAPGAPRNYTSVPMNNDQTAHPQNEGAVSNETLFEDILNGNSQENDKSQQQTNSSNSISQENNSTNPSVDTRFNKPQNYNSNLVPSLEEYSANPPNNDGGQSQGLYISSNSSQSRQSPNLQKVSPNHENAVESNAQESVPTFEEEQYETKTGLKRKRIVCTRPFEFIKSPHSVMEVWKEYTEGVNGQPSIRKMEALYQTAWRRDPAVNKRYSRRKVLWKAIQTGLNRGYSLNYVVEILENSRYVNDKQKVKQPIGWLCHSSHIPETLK
Method: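 Universal 'all 10-mer' protein binding microarrays (Agilent AMADID 015681) probed with GST-tagged S. cerevisiae TFs (full-length or DBD) made by in vitro transcription/translation (PURExpress), about 100-200 nM. Bound TF was detected with fluorescent anti-GST. Each ungapped 8-mer (which stands for itself and its reverse complement) is scored by the PBM enrichment score (E-score), a modified Wilcoxon-Mann-Whitney statistic from -0.5 to +0.5, computed with the Universal PBM Analysis Suite. Scale: above 0.35 generally sequence-specific binding.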

Row | Sequence | PBM E-score
1 | ACATATCA | 0.319
2 | CCGGCCGA | 0.106
3 | ATTGCGGA | 0.145
4 | TACATAAA | 0.15
5 | CGCGCCCG | -0.0907
6 | GCGCGATA | 0.119
7 | ACGAGCGT | -0.173
8 | ATCCGAGA | 0.187
9 | GACATCTA | 0.404
10 | CTGTGTAC | 0.197
11 | ACAAATAC | 0.328
12 | ATCCTTAA | -0.126
13 | GCTGTCCC | -0.0712
14 | ATTCCGGA | 0.313
15 | ACAAATCT | 0.308
16 | GCCTATAA | 0.0368
17 | GAAGTCCC | -0.0665
18 | GCAGTAGC | -0.289
19 | ACCACAGA | 0.0742
20 | GATGTATA | -0.11
21 | GTGGGATA | -0.0948
22 | AGCGAAAG | 0.00846
23 | CTGTCCAA | 0.287
24 | CAGATAAG | 0.102
25 | ACAGTCAG | 0.0633

Row | Sequence | PBM E-score
26 | AAGTGCGC | -0.108
27 | CCATATCA | 0.0259
28 | TATAAAAA | 0.318
29 | CATGTCTA | 0.268
30 | CATAGACG | 0.194
31 | CCTTGTCG | 0.0372
32 | ACAGACAC | 0.288
33 | ATGTACCA | 0.316
34 | AAGACATT | 0.414
35 | TATTGTGA | 0.0467
36 | TACCCGTA | -0.0437
37 | AGAACTGA | 0.0524
38 | ATCGCTAG | 0.022
39 | GATTCCGC | 0.0634
40 | CCCAAGGG | -0.22
41 | AATCTTCA | 0.211
42 | CCTTAATC | -0.105
43 | ATCCATTA | 0.0133
44 | CGACAAAA | 0.423
45 | GCAAGACA | 0.157
46 | AAATATAT | 0.306
47 | GACCATGC | 0.0413
48 | TGGTCTAA | -0.0904
49 | GTAATATA | 0.191
50 | GATCTGTA | -0.0087

Row | Sequence | PBM E-score
51 | CGAGGGCG | -0.271
52 | ATAGTTTG | 0.274
53 | ATTGTACA | 0.242
54 | CCGGTACA | 0.319
55 | CGTTGTCA | -0.023
56 | AGATGTCG | 0.0151
57 | CTAATGAC | -0.12
58 | CGCTACCG | 0.00385
59 | GCGGACAC | 0.162
60 | AACATAGA | -0.021
61 | TACAAAAA | 0.264
62 | CTCTTAGC | -0.0929
63 | TCGGACCA | 0.12
64 | GTACAAAA | 0.416
65 | ATTAATTA | 0.0938
66 | TGTCACAA | 0.378
67 | ATGACACA | 0.287
68 | CATTTGCC | -0.00883
69 | CTATGTCA | 0.167
70 | ATGACAGA | 0.137
71 | AACATACC | 0.107
72 | ATCAGACA | 0.173
73 | GGGACATA | 0.488
74 | AAAACACC | 0.0787
75 | AAAATTCA | 0.308

Row | Sequence | PBM E-score
76 | CGGACGAA | 0.337
77 | ACGACACT | 0.123
78 | ACATTCGT | 0.0578
79 | AGACATCG | 0.226
80 | ACATTAAT | 0.155
81 | AGCCTTCC | -0.323
82 | AGTCTTAA | 0.11
83 | ATGTACCC | 0.115
84 | GCGGAGCC | -0.139
85 | CGTCATAA | 0.122
86 | CCAGCGCG | -0.158
87 | ACAAAAGG | 0.229
88 | AAGGGACC | -0.0619
89 | CAAGTCCG | 0.0478
90 | AACAAACC | 0.155
91 | ATAACAAT | 0.00977
92 | ACAAGGAC | 0.358
93 | AGTTTGTC | 0.446
94 | AATTTCAG | 0.127
95 | TAATGGAA | 0.151
96 | AAATGTCA | 0.456
97 | ACTGGCAA | 0.0309
98 | CAGGTTGC | 0.0156
99 | AAGCCGCA | -0.0983
100 | CATGTCCC | 0.459

Row | Sequence | PBM E-score
101 | CGTTGTTC | 0.0573
102 | CTTGGACC | -0.163
103 | AGGACAAT | 0.483
104 | CGACAAAG | 0.294
105 | TATGACCA | 0.0481
106 | CCGTTGAA | 0.00808
107 | CCGCTAAG | 0.0391
108 | TAGGGACA | 0.484
109 | CTATTTCC | 0.063
110 | CAAAGGGC | -0.0864
111 | GACAATAC | 0.377
112 | AGTGTCCG | 0.179
113 | AGCAAAGC | -0.143
114 | ACATTGTA | 0.143
115 | CAAAGACC | -0.0488
116 | ATGTACAA | 0.36
117 | ACTCAAAG | 0.0435
118 | CAGGTCTC | -0.00322
119 | ACTATGTC | 0.292
120 | CGAGCTAA | -0.0305
121 | GAGTCCTA | 0.0172
122 | GACATCCC | 0.374
123 | AGGTCCCA | -0.081
124 | AGAGGAGG | -0.382
125 | CATGTCTC | 0.343

Row | Sequence | PBM E-score
126 | AATATGCC | -0.141
127 | GAGGGAGA | -0.218
128 | ATCCTACA | -0.189
129 | ACAAACAC | 0.337
130 | CGGTATCC | -0.224
131 | GTCCGAGA | 0.326
132 | AAGACATA | 0.382
133 | ACAAATGA | 0.317
134 | AACAAACA | 0.133
135 | CAAAATGG | 0.133
136 | CGGTCGCA | -0.0568
137 | GCCGACCA | 0.0498
138 | ATATGGAC | 0.356
139 | ATTTGACG | 0.15
140 | GTGACATA | 0.328
141 | ACCGCAAG | -0.0142
142 | GACATTCC | 0.456
143 | ACGACATG | 0.364
144 | AATTAATA | 0.352
145 | AAGTTGAT | 0.016
146 | AGAGTCCT | -0.0894
147 | CGGCTTAC | 0.051
148 | CGACCTGA | 0.0583
149 | AGTACCAA | 0.175
150 | GTATGTCA | 0.35

Row | Sequence | PBM E-score
151 | ACTAACGC | -0.108
152 | TACTCGAA | -0.00961
153 | GATACAAC | 0.212
154 | CAACTTTC | -0.0177
155 | ACATGTAT | 0.312
156 | AATTGTCT | 0.406
157 | CTTAGCAC | -0.0653
158 | CACAAGAC | -0.118
159 | CATCTTCA | 0.0522
160 | CTCGCCCC | -0.302
161 | AAGTGATA | -0.052
162 | AAACCGCT | -0.0604
163 | TAAGTACA | 0.287
164 | AAGTCCGG | 0.22
165 | GAACAGGC | -0.164
166 | CTGTCTTA | 0.181
167 | ACAACCCA | 0.0013
168 | TCCCCAGA | -0.107
169 | AAGACACA | 0.169
170 | CATTTAAC | 0.188
171 | AATATTGG | -0.0454
172 | CAACTATG | 0.161
173 | GCCTGACC | -0.234
174 | CGAGGACA | 0.453
175 | GCAGGACC | -0.0863

Row | Sequence | PBM E-score
176 | GAGTATGC | -0.0467
177 | ATGTCTGG | 0.323
178 | ATATGGAG | 0.12
179 | AGGTCGCC | -0.164
180 | AGAGATTG | -0.0815
181 | GTCCTTAA | 0.433
182 | TACGGAAA | 0.17
183 | ACGACATA | 0.319
184 | AAGGACGG | -0.145
185 | CCGTGAAC | 0.0411
186 | ACGACTCC | -0.181
187 | GCGAGGAC | 0.0256
188 | CACCCCGC | -0.0608
189 | CAGCAGAC | 0.0732
190 | CCCTGCTC | -0.172
191 | ACATACAG | 0.167
192 | CTGACATC | 0.143
193 | AGTTGTCA | 0.295
194 | ACGACATC | 0.163
195 | TCATCCGA | 0.183
196 | AAAAGTCA | 0.194
197 | CCCGGACG | -0.156
198 | ACTTGTCA | 0.369
199 | CTCTATGC | -0.0926
200 | CGATGTCA | 0.0775

Row | Sequence | PBM E-score
201 | ATGGACAC | 0.437
202 | ATGCGACG | -0.249
203 | AATAATAA | 0.132
204 | ACTGTCTA | 0.022
205 | AACATGTT | -0.0343
206 | CGAGGACG | 0.0859
207 | ACGGACCC | -0.221
208 | AGATCCTC | -0.125
209 | AAAAGTCC | 0.467
210 | TTGAGCAA | -0.0524
211 | CTGTCATC | 0.0737
212 | CATGACAG | 0.13
213 | AAACAAAT | 0.199
214 | CACAGACC | 0.0741
215 | CCACATTA | -0.107
216 | TGTACTAA | 0.321
217 | CATTGTCG | 0.21
218 | ACCTCGAG | -0.0305
219 | AGACATCT | 0.29
220 | CGGTAGTC | -0.00298
221 | ACATGTTG | 0.235
222 | CTCCTTCA | -0.3
223 | TTAGACAA | 0.394
224 | GTATGTAA | 0.0384
225 | GGTGACAC | -0.0303
